# Shown are actives, neighbours in structure and some others; about 0.97% of the full set was active somewhere.
# Rv3671c inh = inhibitors of M. tuberculosis serine protease Rv3671c; P9WHR9; actives 0.048% (n = 320,000); inhibition, % at 5.96 µM; AID 2606; in the data active = inhibition above about 38%;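 also: extracellular domain of Rv3671c used as enzyme; 0% = enzyme with DMSO and 100% = no enzyme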
# Target sequence (P9WHR9 whole entry, looked up, the tested form may be a part): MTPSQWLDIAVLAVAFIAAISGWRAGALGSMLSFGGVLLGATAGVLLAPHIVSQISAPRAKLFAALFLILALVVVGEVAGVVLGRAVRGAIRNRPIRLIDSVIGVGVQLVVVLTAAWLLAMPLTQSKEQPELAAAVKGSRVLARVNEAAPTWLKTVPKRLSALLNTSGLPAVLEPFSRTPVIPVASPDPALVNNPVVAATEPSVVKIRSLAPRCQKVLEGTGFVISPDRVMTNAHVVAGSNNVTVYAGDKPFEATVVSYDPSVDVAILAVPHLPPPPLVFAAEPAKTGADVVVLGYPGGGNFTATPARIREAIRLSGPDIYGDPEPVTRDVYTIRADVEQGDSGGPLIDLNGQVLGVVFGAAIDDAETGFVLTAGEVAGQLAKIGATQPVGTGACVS
# Mtb betalactam = beta-lactam sensitization of Mtb H37Rv; M. tuberculosis H37Rv growth with meropenem, percent inhibition; inhibition, % at 25 µM; actives 0.27% (n = 330,000);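 also: growth measured after seven days incubation then overnight dye step; 0% = bacteria only wells and 100% = bacteria with antibiotic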
# RecA intein inh = blocks M. tuberculosis RecA intein splicing. cell-free RecA intein splicing, fluorescence. inhibition, % (no concentration beside the values). AID 2221. P9WHJ3. actives 0.75% (n = 290,000); in the data active = inhibition above about 30%; inconclusive = no clear call, values can overlap the other calls;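 also: 0% = vehicle wells and 100% = reference inhibitor control wells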
# Mtb UGM inh = Mtb UDP-galactopyranose mutase inhibition; P9WIQ1; AID 504406; inhibition, % at 10 µM; actives 0.06% (n = 320,000); purified UGM, fluorescence polarization probe displacement; in the data active = inhibition above about 10%, passing the limit was not always enough; inconclusive = no clear call, values can overlap the other calls
# MazF activator = activators of E. coli MazEF toxin-antitoxin RNase. FAM/BHQ RNA-DNA oligo cleavage fluorescence, 5 h. P0AE70. activation, % at 20 µM. actives 0.32% (n = 350,000); in the data active = activation above about 50%
# Target sequence (P0AE70 whole entry, looked up): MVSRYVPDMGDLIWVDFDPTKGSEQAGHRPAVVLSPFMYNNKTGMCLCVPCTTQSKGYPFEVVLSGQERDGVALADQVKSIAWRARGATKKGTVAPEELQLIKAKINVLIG
# TcdB inh = inhibitors of Clostridioides difficile toxin B glycohydrolase | TcdB glycohydrolase enzymatic assay, plate reader | inhibition, % at 9.99 µM | actives 0.24% (n = 350,000); in the data active = inhibition above about 10%
# GFP chromophore = counter-screen: blocks GFP chromophore formation; AID 434968; EC50, µM; shares compounds with RecA intein inh; cell-free GFP chromophore formation, fluorescence; actives 83% (n = 2,100)
# Starred values were filed as active, the others as inactive; ? = inconclusive; · = not tested or not shown. Unless noted, no rule for the calls is given here.
SMILES,Rv3671c inh,Mtb betalactam,RecA intein inh,Mtb UGM inh,MazF activator,TcdB inh,GFP chromophore
COc1ccc(S(=O)(=O)/N=C2\C=C(Nc3ccc(O)cc3)C(=O)c3ccccc32)cc1,-161,15,93*,-2,5,5,0.34*
COc1cccc(NC(=O)N[C@@H]2C=C[C@@H](CC(=O)NCc3ccncn3)O[C@H]2CO)c1,·,·,·,·,·,-2,·
C[C@@H]1CN([C@@H](C)CO)C(=O)c2cc(NC(=O)Nc3ccc(F)cc3)ccc2O[C@H]1CN(C)Cc1ccc(Cl)c(Cl)c1,·,·,·,·,·,0,·
CCOc1cc(C(c2c(C)[nH][nH]c2=O)c2c(C)[nH][nH]c2=O)cc(Cl)c1O,2,6,95*,0,16,1,>38
C[C@H]1CN([C@@H](C)CO)C(=O)c2cc(NS(=O)(=O)c3cccs3)ccc2O[C@@H]1CN(C)S(C)(=O)=O,·,·,·,·,·,1,·
CCNC(=O)C[C@H]1CC[C@H]2[C@H](COc3ccc(NC(=O)c4cc(C)on4)cc3C(=O)N2C)O1,·,·,·,·,·,-1,·
O=C(c1cccnc1)N1C[C@@H]2[C@H](c3ccccc31)[C@@H](CO)N2CC1CCCC1,·,·,·,·,·,0,·
Cc1ccc(Sc2c(C)[nH]n(C(C)(C)C)c2=O)cc1,-2,-17,50*,0,5,·,40*
COc1cccc(N(C(=O)CCl)C(C(=O)NCCc2ccccc2)c2cccs2)c1 (configuration not stated),7,65,73*,-1,-11,·,3.3*
O=C(CN1CCOCC1)N1CC(=O)N2[C@@H](CO)[C@H](c3ccc(/C=C/c4ccccc4)cc3)[C@@H]2C1,·,·,·,·,·,1,·
O=C(C[C@@H]1C=C[C@@H](NC(=O)C2CCOCC2)[C@H](CO)O1)Nc1ccc(-c2ccccc2)cc1,·,·,·,·,·,0,·
CC(C)(C)c1ccc(-n2nc(C#N)c(Cl)cc2=O)cc1,·,·,93*,·,-3,1,2.6*
CN1CCN(C(c2ccc(F)cc2)c2ccc3cccnc3c2O)CC1 (configuration not stated),·,·,·,·,5,·,·
COc1ccc(NC(=O)c2ccc(-c3ccc([N+](=O)[O-])cc3)o2)cc1OC,10,65,-1,3,19,2,·
O=[N+]([O-])c1cccc(C=Nc2cccc3ccccc23)c1O,-6,25,38*,1,4,0,·
O=C(C[C@H]1CC[C@@H]2[C@H](COC[C@@H](O)CN2Cc2ccccc2F)O1)N1CCc2ccccc2C1,·,·,·,·,·,1,·
O=C(Cc1cc(=O)[nH][nH]1)N/N=C/c1c(Cl)cccc1Cl,-61,7,70*,2,1,2,12*
O=S(=O)(Nc1c(O)ccc2ccccc12)c1ccc(F)cc1,-6,2,95*,3,-2,-13,3*
COc1ccc(N(C(=O)CCl)C(C(=O)NCCc2ccccc2)c2cccs2)cc1Cl (configuration not stated),-2,88,77*,4,-9,1,0.96*
O=c1[nH]c(/C=C/c2cccnc2)c([N+](=O)[O-])c(=O)[nH]1,0,1,41*,0,11,0,>38
Cc1ccc(C(=O)n2nnc3ccccc32)cc1,2,0,5,3,·,·,·
O=c1ccc(Br)c[nH]1,6,-6,1,3,1,·,·
O=S(=O)(N[C@H]1CC[C@H](CCn2cc(Cc3ccccc3)nn2)O[C@@H]1CO)c1ccccc1F,·,·,·,·,·,1,·
CCc1nnc(NS(=O)(=O)c2ccc(NC(=S)NC(=O)/C=C/c3ccc(C(C)C)cc3)cc2)s1,-90,4,36*,1,-8,·,13*
COc1cccc(N2CCc3c(C)nc4ccc(Cl)cc4c32)c1,·,8,-2,0,21,3,·
SMILES,Rv3671c inh,Mtb betalactam,RecA intein inh,Mtb UGM inh,MazF activator,TcdB inh,GFP chromophore
COc1cc(/C=N/NC(=O)c2cc(C)oc2C)ccc1O,5,-3,-5,3,4,4,·
COC(=O)C[C@@H]1C[C@H]2c3cc(NC(=O)NC4CCCCC4)ccc3O[C@H]2[C@@H](CO)O1,·,·,·,·,·,2,·
CN1C(=O)/C(=C/c2ccc(-c3ccccc3[N+](=O)[O-])o2)SC1=Nc1ccc(Cl)c(C(=O)O)c1,-50,9,45*,4,21,·,23*
N#C[C@H]1[C@@H](c2ccccc2)[C@@H](CO)N1C(=O)c1cccnc1,·,·,·,·,·,0,·
Cn1c(O)c(C2=NN(C(=O)CCl)C(c3ccccc3)C2)c(=O)n(C)c1=O (configuration not stated),2,42,45*,0,6,1,5.8*
CCC(=O)Nc1ccc2c(c1)OC[C@@H](C)N(Cc1ccccc1C(=O)O)C[C@@H](C)[C@H](OC)CN(C)C2=O,·,·,·,·,·,-1,·
O=[N+]([O-])c1c(NCc2ccco2)ccc2nonc12,5,-6,42*,-1,10,3,20*
CCCNC(=O)[C@@H]1[C@@H](CO)[C@@H]2Cn3c(ccc(-c4cccc(F)c4)c3=O)[C@@H]2N1C(=O)CC,·,·,·,·,·,-3,·
CCOC(=O)C1CCC2(CC1)C(C#N)=C(N)Oc1n[nH]c(C)c12 (configuration not stated),-4,-6,79*,2,3,·,>38
Cc1ccc(N2C(=O)NC(=O)/C(=C/c3ccc(OC(=O)c4cccs4)cc3)C2=O)cc1,-1,93,34*,-4,5,·,0.82*
Cc1ccccc1NC1=C/C(=N\S(=O)(=O)c2cccs2)c2ccccc2C1=O,-195,94,37*,4,10,·,1*
COc1ccc(S(=O)(=O)Nc2ccc3c(c2)[C@H]2C[C@H](CC(=O)O)O[C@H](CO)[C@H]2O3)cc1,·,·,·,·,·,-1,·
CN(C)CCCNC(=O)C[C@H]1CC[C@H]2[C@H](COc3ccc(NC(=O)c4cccc(F)c4)cc3C(=O)N2C)O1,·,·,·,·,·,1,·
CCOC(=O)c1c(C)sc2c1N(C(=O)CCl)c1cc(Cl)ccc1S2,1,95,55*,-3,0,·,1.6*
Cn1c(=O)c2nncnc2n(C)c1=O,1,-6,1,1,0,·,·
C[C@@H]1CN([C@@H](C)CO)C(=O)c2cc(Br)cnc2O[C@@H]1CN(C)C(=O)NC1CCCC1,·,·,·,·,·,2,·
Cc1cccn2c(CNCC3(c4ccccc4)CCCC3)c(C(=O)N3CCOCC3)nc12,4,-3,2,2,-15,0,>38
Cc1ccc(C2=Nc3ccccc3N=C(c3ccco3)C2)c(O)c1,3,8,-8,3,12,·,·
CC(=O)Nc1cccc(C)c1,2,-2,·,-1,6,0,·
Cc1nnc(-c2cccc(Br)c2)c2cn(-c3ccc(Br)cc3)nc12,-15,-21,0,-3,-69,·,·
C[C@@H]1CN([C@@H](C)CO)S(=O)(=O)c2ccc(C#CC3CC3)cc2O[C@H]1CN(C)Cc1ccc(F)cc1,·,·,·,·,·,0,·
C[C@H](NC(=O)C[C@@H]1C[C@@H]2c3cc(NC(=O)C4CCC4)ccc3O[C@@H]2[C@H](CO)O1)c1ccccc1,·,·,·,·,·,-1,·
CCn1c(SCC(=O)c2cc(C)ccc2C)nc2cc(S(=O)(=O)N3CCOCC3)ccc21,-13,1,1,-2,-5,0,·
